Where “and” joins values, the source holds several entries; their conditions need not be identical. Equal entries are not always repeated. Unmarked numbers belong to inactive results.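 Rule for the calls: active = AUC reduced over 20% with Padj below 0.05 in at least 2 of 3 replicates; inactive = otherwise.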

In the first assay the test system is Lactobacillus gasseri. Kind of assay: growth AUC relative to DMSO control (median of replicates) (fraction); higher = more growth (less inhibition), active = hit call of the paper. Conditions: 20 µM; 24 h. A digest of the protocol: (§1)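 Gut bacterial monocultures in mGAM were treated with 20 µM compound (1% DMSO) and grown anaerobically at 37 °C in round-bottom 96-well plates from OD600 0.05. OD600 was read hourly for 24 h, with the minimum OD set to 0. Area under the growth curve was normalised to the plate median of solvent-only wells, or to row and column medians on the industrial chemical plate. Each value is the median of three biological replicates, each grown on a separate day.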
As to `Cc1ccn2nc(S(=O)(=O)Nc3c(F)cccc3F)nc2n1`, the “growth AUC” value was 0.999.
On the same count and under the same terms, next, `N#Cc1c(Cl)c(Cl)c(Cl)c(C#N)c1Cl`: 0.558 (active); `C=CCC1=C(C)C(OC(=O)[C@@H]2[C@@H](C=C(C)C)C2(C)C)CC1=O` (some centres not stated): 0.962; `O=C(O)CNCP(=O)(O)O`: 1.04.

The subject of another assay is Lactobacillus paracasei. The description is as above. The settings on record: 20 µM; 24 h. An outline of the steps: as §1
As for `Nc1cc(Cl)cc(C(=O)O)c1Cl`, the “growth AUC” value was 1.03.
Take `CCOP(=S)(OCC)Oc1cnccn1`: the “growth AUC” value is 1.01.
On to `O=C(O)C(F)(F)C(F)(F)C(F)(F)C(F)(F)C(F)(F)C(F)(F)C(F)(F)C(F)(F)F`, for which the “growth AUC” value was 1.03.
Take `CCOP(=S)(OCC)SCSCC`: the “growth AUC” value was 0.952.
Same read-out and setting: under `CCOCn1c(-c2ccc(Cl)cc2)c(C#N)c(Br)c1C(F)(F)F` stands 0.992; under `CCS(=O)(=O)c1cccnc1S(=O)(=O)NC(=O)Nc1nc(OC)cc(OC)n1`, 0.996.
The same measure, in the same setting: next, `CCNc1nc(NC(C)C)nc(SC)n1`: 0.992.
Take `CN1COCN(Cc2cnc(Cl)s2)/C1=N/[N+](=O)[O-]`: the “growth AUC” value was 0.913.
On the same count and under the same terms, next, `COP(=S)(NC(C)C)Oc1ccccc1C(=O)OC(C)C` (configuration not stated): 0.962.
With `COC(=O)C(C)(Cl)Cl`, the “growth AUC” value is 1.03.
Regarding `CCCCOCN(C(=O)CCl)c1c(CC)cccc1CC`, the “growth AUC” value was 1.04.
Regarding `CC1(C)C(C=C(Cl)Cl)C1C(=O)OC(C#N)c1ccc(F)c(Oc2ccccc2)c1` (mixture of isomers), the “growth AUC” value was 0.98.
On to `CCOC(=O)CC(SP(=O)(OC)OC)C(=O)OCC` (configuration not stated), for which the “growth AUC” value is 0.973.
Same read-out and setting: next, `CCNc1nc(Cl)nc(NC(C)C)n1`: 1.08; `Cc1cccc(C)c1N`: 0.936; `CN(C)C(=O)Nc1ccc(Cl)cc1`: 1.03.
Consider `CCCCNC(=O)n1c(NC(=O)OC)nc2ccccc21`, for which the “growth AUC” value was 0.997.
Still for that read-out and setting: under `N#Cc1cc(I)c(O)c(I)c1` stands 0.982; under `CCOP(=S)(OCC)Oc1cc(Cl)c(Br)cc1Cl`, 1.
In the case of `Cc1cnc(C2=NC(C)(C(C)C)C(=O)N2)c(C(=O)O)c1` (configuration not stated), the “growth AUC” value is 0.939.
Take `CC1(C)CCC(Cc2ccc(Cl)cc2)C1(O)Cn1cncn1` (configuration not stated): the “growth AUC” value was 1.02.
In the case of `CCCN(CCC)c1c([N+](=O)[O-])cc(S(C)(=O)=O)cc1[N+](=O)[O-]`, the “growth AUC” value was 0.988.
As for `Cc1occc1C(=O)Nc1ccccc1`, the “growth AUC” value is 0.925.
With `CCCOCC(=Nc1ccc(Cl)cc1C(F)(F)F)n1ccnc1`, the “growth AUC” value was 0.938.
The same measure, in the same setting: under `Nc1cc(Cl)cc(Cl)c1` stands 1.
On to `O=C(O)COc1cc(Cl)c(Cl)cc1Cl`, for which the “growth AUC” value was 0.995.
Consider `Cc1cc(Cl)ccc1N=CN(C)C`, for which the “growth AUC” value was 0.997.
On the same count and under the same terms, next, `CNC(=O)Oc1cc(C)cc(C(C)C)c1`: 0.974; `CCOc1cc(Oc2ccc(C(F)(F)F)cc2Cl)ccc1[N+](=O)[O-]`: 0.955.
For the compound `O=[N+]([O-])c1c(Cl)c(Cl)c(Cl)c(Cl)c1Cl`, the “growth AUC” value is 0.945.
Same read-out and setting: under `CC(Cc1ccc(C(C)(C)C)cc1)CN1CCCCC1` (configuration not stated) stands 1.03; under `CNC(=O)c1cc(C#N)cc(C)c1NC(=O)c1cc(Br)nn1-c1ncccc1Cl`, 1.02; under `O=P(Oc1ccccc1)(Oc1ccccc1)Oc1ccccc1`, 0.958.
On the same count and under the same terms, next, `CC(=NC#N)N(C)Cc1ccc(Cl)nc1`: 1.03 and 0.987; `CO/N=C(/C1=NOCCO1)c1ccccc1Oc1ncnc(Oc2ccccc2Cl)c1F`: 1; `Cc1ccn2nc(S(=O)(=O)Nc3c(F)cccc3F)nc2n1`: 1.02.
Still for that read-out and setting: next, `N#Cc1c(Cl)c(Cl)c(Cl)c(C#N)c1Cl`: 0.872; `C=CCC1=C(C)C(OC(=O)[C@@H]2[C@@H](C=C(C)C)C2(C)C)CC1=O` (some centres not stated): 0.968; `O=C(O)CNCP(=O)(O)O`: 0.949.

The test system of the next assay is Odoribacter splanchnicus. Described as above. Conditions: 20 µM; 24 h. An outline of the steps: as §1
`Nc1cc(Cl)cc(C(=O)O)c1Cl`: the “growth AUC” value was 1.09.
`CCOP(=S)(OCC)Oc1cnccn1`: the “growth AUC” value is 1.04.
On to `O=C(O)C(F)(F)C(F)(F)C(F)(F)C(F)(F)C(F)(F)C(F)(F)C(F)(F)C(F)(F)F`, for which the “growth AUC” value is 1.07.
`CCOP(=S)(OCC)SCSCC`: the “growth AUC” value was 0.984.
As to `CCOCn1c(-c2ccc(Cl)cc2)c(C#N)c(Br)c1C(F)(F)F`, the “growth AUC” value is 0.951.
On the same count and under the same terms, under `CCS(=O)(=O)c1cccnc1S(=O)(=O)NC(=O)Nc1nc(OC)cc(OC)n1` stands 0.897.
On to `CCNc1nc(NC(C)C)nc(SC)n1`, for which the “growth AUC” value is 0.999.
Consider `CN1COCN(Cc2cnc(Cl)s2)/C1=N/[N+](=O)[O-]`, for which the “growth AUC” value was 0.999.
On the same count and under the same terms, under `COP(=S)(NC(C)C)Oc1ccccc1C(=O)OC(C)C` (configuration not stated) stands 1.07; under `COC(=O)C(C)(Cl)Cl`, 0.956.
Still for that read-out and setting: under `CCCCOCN(C(=O)CCl)c1c(CC)cccc1CC` stands 0.909.
On to `CC1(C)C(C=C(Cl)Cl)C1C(=O)OC(C#N)c1ccc(F)c(Oc2ccccc2)c1` (mixture of isomers), for which the “growth AUC” value was 0.95.
On to `CCOC(=O)CC(SP(=O)(OC)OC)C(=O)OCC` (configuration not stated), for which the “growth AUC” value is 0.913.
In the case of `CCNc1nc(Cl)nc(NC(C)C)n1`, the “growth AUC” value was 1.07.
`Cc1cccc(C)c1N`: the “growth AUC” value was 1.03.
Regarding `CN(C)C(=O)Nc1ccc(Cl)cc1`, the “growth AUC” value was 0.963.
Turning to `CCCCNC(=O)n1c(NC(=O)OC)nc2ccccc21`, the “growth AUC” value is 1.04.
Regarding `N#Cc1cc(I)c(O)c(I)c1`, the “growth AUC” value was 0.853.
Take `CCOP(=S)(OCC)Oc1cc(Cl)c(Br)cc1Cl`: the “growth AUC” value is 0.968.
Still for that read-out and setting: next, `Cc1cnc(C2=NC(C)(C(C)C)C(=O)N2)c(C(=O)O)c1` (configuration not stated): 0.953; `CC1(C)CCC(Cc2ccc(Cl)cc2)C1(O)Cn1cncn1` (configuration not stated): 0.823.
For the compound `CCCN(CCC)c1c([N+](=O)[O-])cc(S(C)(=O)=O)cc1[N+](=O)[O-]`, the “growth AUC” value is 1.08.
Consider `Cc1occc1C(=O)Nc1ccccc1`, for which the “growth AUC” value is 0.985.
Turning to `CCCOCC(=Nc1ccc(Cl)cc1C(F)(F)F)n1ccnc1`, the “growth AUC” value was 0.932.
Take `Nc1cc(Cl)cc(Cl)c1`: the “growth AUC” value is 0.893.
In the case of `O=C(O)COc1cc(Cl)c(Cl)cc1Cl`, the “growth AUC” value was 0.98.
Same read-out and setting: under `Cc1cc(Cl)ccc1N=CN(C)C` stands 1.01.
For `CNC(=O)Oc1cc(C)cc(C(C)C)c1`, the “growth AUC” value is 1.11.
In the case of `CCOc1cc(Oc2ccc(C(F)(F)F)cc2Cl)ccc1[N+](=O)[O-]`, the “growth AUC” value was 1.08.
On to `O=[N+]([O-])c1c(Cl)c(Cl)c(Cl)c(Cl)c1Cl`, for which the “growth AUC” value was 0.946.
Same read-out and setting: under `CC(Cc1ccc(C(C)(C)C)cc1)CN1CCCCC1` (configuration not stated) stands 1.05; under `CNC(=O)c1cc(C#N)cc(C)c1NC(=O)c1cc(Br)nn1-c1ncccc1Cl`, 0.99; under `O=P(Oc1ccccc1)(Oc1ccccc1)Oc1ccccc1`, 1.01.
Regarding `CC(=NC#N)N(C)Cc1ccc(Cl)nc1`, the “growth AUC” value is 1.04 and 1.02.
As to `CO/N=C(/C1=NOCCO1)c1ccccc1Oc1ncnc(Oc2ccccc2Cl)c1F`, the “growth AUC” value is 0.974.
The same measure, in the same setting: next, `Cc1ccn2nc(S(=O)(=O)Nc3c(F)cccc3F)nc2n1`: 1.09.
Regarding `N#Cc1c(Cl)c(Cl)c(Cl)c(C#N)c1Cl`, the “growth AUC” value was 0.927.
With `C=CCC1=C(C)C(OC(=O)[C@@H]2[C@@H](C=C(C)C)C2(C)C)CC1=O` (some centres not stated), the “growth AUC” value is 1.07.
As for `O=C(O)CNCP(=O)(O)O`, the “growth AUC” value was 1.08.

These data come from the supplement of paper PMC12669032.
